This is part of a sample that, as a whole, favours compounds with a hit. Of some 83,000 tested, about 20% had one in any assay.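 Testing used 96-well plates and a 48-hour single-concentration exposure. Example: -40 means 40% of the starting cells died.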 Unmarked numbers belong to inactive results. Activity calls are given as the source filed them. Rule for the calls: active = growth percent below 10; inactive = the rest.

Test systems include NCI-H23 lung; NCI-H226 lung; NCI-H322M lung; HOP-62 NSCLC; NCI-H460 lung; HOP-92 NSCLC; NCI-H522 lung; A549/ATCC NSCLC; 786-0 renal; COLO 205 colon.
What all share (assay): NCI-60 one-dose screen, 48 h (100 = growth as untreated, 0 = no growth, -100 = all killed)
Details in all cases: 10 µM unless noted

For `C=CC[n+]1cccc2c3ccccc3ccc21`, the growth in the experiment with NCI-H23 lung is 27.4%; with NCI-H226 lung, 58%; in the experiment with NCI-H322M lung, 76.7%; in the experiment with HOP-62 NSCLC, 44.9%; in the experiment on NCI-H460 lung it was 23.2%; with HOP-92 NSCLC, 52.3%. Also, the growth was 27.1% with NCI-H522 lung, 28.1% in the experiment on A549/ATCC NSCLC, 66.2% in the experiment on 786-0 renal and 28.4% in the experiment with COLO 205 colon.

`Cc1cc(N=C(N)c2ccccc2)ccc1OCCCCCCCCn1ccnc1`: the growth is -28% (active) in the experiment on NCI-H23 lung; 18.7% in the experiment with NCI-H322M lung; -14.4% (active) in the experiment on HOP-62 NSCLC; 16.3% in the experiment on HOP-92 NSCLC; 15% with A549/ATCC NSCLC; 4.01% (active) in the experiment on 786-0 renal.

As for `C=CCSc1nnc(-c2c(C)nc3sccn23)o1`, the growth in the experiment with NCI-H23 lung was 88.7%; in the experiment with NCI-H226 lung, 76.1%; in the experiment with NCI-H322M lung, 84.9%; in the experiment on HOP-62 NSCLC, 106%; in the experiment with NCI-H460 lung it was 95.8%; in the experiment with HOP-92 NSCLC it was 72.4%. For the same molecule, the growth is 89% in the experiment on NCI-H522 lung, 92.7% in the experiment on A549/ATCC NSCLC, 89.8% in the experiment with 786-0 renal and 107% with COLO 205 colon.

As to `Nc1nc(-c2ccccc2)c(N=Nc2ccc(Cl)cc2Cl)s1`, the growth in the experiment with NCI-H23 lung was -43.8% (active); in the experiment with NCI-H226 lung, -17.4% (active); in the experiment on NCI-H322M lung, 4.7% (active); in the experiment with HOP-62 NSCLC it was -61.9% (active); in the experiment with NCI-H460 lung, -66.8% (active); in the experiment on HOP-92 NSCLC it was -54.1% (active). For the same molecule, the growth in the experiment with NCI-H522 lung was -15.3% (active); in the experiment on A549/ATCC NSCLC, 12.5%; in the experiment with 786-0 renal, -51.9% (active); in the experiment with COLO 205 colon, -16.6% (active).

Regarding `N#CC1=C(c2cccs2)Nc2c(c(-c3ccccc3)nn2-c2ccccc2)C12C(=O)Nc1ccc(Br)cc12` (stereo not drawn), the growth in the experiment with NCI-H23 lung was 2.18% (active); in the experiment on NCI-H226 lung it was 13%; in the experiment on NCI-H322M lung, 26.9%; in the experiment on HOP-62 NSCLC, -75.2% (active); in the experiment on NCI-H460 lung, -46.7% (active); in the experiment with HOP-92 NSCLC, -24.7% (active). In addition, the growth in the experiment with NCI-H522 lung is -12.4% (active); in the experiment with A549/ATCC NSCLC, -9.72% (active); with 786-0 renal it was -22.7% (active); in the experiment on COLO 205 colon, -83% (active).

In the case of `CCCCCCCCc1ccc(C(=O)Nc2ccc(C)c(OP(=O)(O)O)c2)cc1`, the growth in the experiment on NCI-H23 lung was 101%; in the experiment with NCI-H226 lung, 102%; with NCI-H322M lung it was 111%; with HOP-62 NSCLC it was 104%; with NCI-H460 lung, 110%; with HOP-92 NSCLC, 42%. The growth is 82.1% with NCI-H522 lung, 105% with A549/ATCC NSCLC, 83.6% in the experiment with 786-0 renal and 126% in the experiment on COLO 205 colon.

With `COc1cccc(-c2ccc(/C=N/NC(=O)c3[nH]c4ccc(Br)cc4c3-c3ccccc3)s2)c1`, the growth in the experiment on NCI-H23 lung is -41.9% (active); with NCI-H226 lung, -1.63% (active); with NCI-H322M lung, 49.1%; in the experiment on HOP-62 NSCLC, 14.6%; in the experiment on NCI-H460 lung, -15.4% (active); in the experiment on HOP-92 NSCLC, 43.1%. Also, the growth with NCI-H522 lung was -65.4% (active); with A549/ATCC NSCLC, 10.7%; with 786-0 renal, -12.2% (active); in the experiment on COLO 205 colon it was -28.7% (active).

With `NC(=Nc1ccc(OCCCCCCCCn2cnnn2)cc1)c1ccccc1`, the growth is 10.8% in the experiment with NCI-H23 lung; 21.3% with NCI-H226 lung; 57% in the experiment with NCI-H322M lung; 18.6% with HOP-62 NSCLC; 82.5% in the experiment on HOP-92 NSCLC; 23.7% in the experiment with A549/ATCC NSCLC. In addition, the growth in the experiment on 786-0 renal is 34.5%.

In the case of `CCN1CCN(Cc2ccc(C(=O)Nc3cccc(Nc4ccc5c(OC)cccc5n4)c3)cc2C(F)(F)F)CC1`, the growth in the experiment on NCI-H23 lung is -96.1% (active); in the experiment with NCI-H226 lung it was -85.8% (active); in the experiment on NCI-H322M lung, -100% (active); with HOP-62 NSCLC it was -63.5% (active); in the experiment with NCI-H460 lung it was -69% (active); with HOP-92 NSCLC, -75.1% (active). For the same molecule, the growth in the experiment on NCI-H522 lung was -83.3% (active); with A549/ATCC NSCLC, -68% (active); in the experiment with 786-0 renal it was -73% (active); in the experiment with COLO 205 colon it was -67.5% (active).

Consider `CN(C)CCCc1ccc(Nc2cnn(C)c(=O)c2Cl)cc1`, for which the growth with NCI-H23 lung was 98%; with NCI-H226 lung, 99%; with NCI-H322M lung, 92.9%; in the experiment on HOP-62 NSCLC, 108%; in the experiment with NCI-H460 lung, 103%; with HOP-92 NSCLC, 110%. Further, the growth was 96.3% in the experiment with NCI-H522 lung, 93.8% in the experiment with A549/ATCC NSCLC, 95.9% with 786-0 renal and 118% in the experiment with COLO 205 colon.

`Cc1cnc2ccc(Oc3ccccc3-c3ccccc3)nn12`: the growth in the experiment with NCI-H23 lung was 96.6%; with NCI-H226 lung, 106%; with NCI-H322M lung it was 103%; in the experiment on HOP-62 NSCLC, 124%; in the experiment on NCI-H460 lung, 118%; with HOP-92 NSCLC, 122%. Besides, the growth with NCI-H522 lung is 108%; in the experiment on A549/ATCC NSCLC, 117%; in the experiment on 786-0 renal it was 102%; in the experiment with COLO 205 colon, 131%.

Regarding `COc1ccc(-c2nc3ccc(-c4nnc(SCC(=O)Nc5ccc(/C(C)=N\O)cc5)o4)cc3[nH]2)cc1`, the growth was 42.6% in the experiment on NCI-H23 lung; 77.5% with NCI-H226 lung; 46.5% in the experiment on NCI-H322M lung; 77% in the experiment on HOP-62 NSCLC; 59.1% with NCI-H460 lung; 104% in the experiment with HOP-92 NSCLC. Besides, the growth in the experiment on NCI-H522 lung was 40.1%; with A549/ATCC NSCLC, 74.2%; in the experiment with 786-0 renal it was -62.1% (active); in the experiment with COLO 205 colon, 107%.

These data come from PubChem BioAssay (NCI).
